Screens as filed in PubChem BioAssay.
Shown are actives, neighbours in structure and some others; about 3.5% of the full set was active somewhere.
UGM FP inh = inhibitors of M. tuberculosis UDP-galactopyranose mutase; purified UGM, fluorescence polarization probe displacement; inhibition, % at 10 µM; 320,000 compounds, 0.06% hits; AID 504406; in the data active = inhibition above about 10%, passing the limit was not always enough
Mtb FBA inh = Mtb fructose-bisphosphate aldolase inhibition. 360,000 compounds, 2.3% hits. inhibition, % at 1 µM. P9WQA3. purified M. tuberculosis FBA, fluorescence read-out; in the data active = inhibition above about 27%;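 also: 0% = vehicle and 100% = reference inhibitor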
Target sequence (P9WQA3 whole entry, looked up): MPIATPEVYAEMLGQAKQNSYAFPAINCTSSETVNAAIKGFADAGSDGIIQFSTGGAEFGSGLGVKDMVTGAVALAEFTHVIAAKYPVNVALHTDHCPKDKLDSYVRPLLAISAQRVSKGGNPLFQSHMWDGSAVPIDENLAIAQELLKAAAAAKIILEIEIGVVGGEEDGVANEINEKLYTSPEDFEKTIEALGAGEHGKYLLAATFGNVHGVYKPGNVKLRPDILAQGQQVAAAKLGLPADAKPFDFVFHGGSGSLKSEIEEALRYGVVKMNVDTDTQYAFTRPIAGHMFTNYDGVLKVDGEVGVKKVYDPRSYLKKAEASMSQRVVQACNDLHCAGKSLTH
Rv3671c protease = inhibitors of M. tuberculosis serine protease Rv3671c. AID 2606. 320,000 compounds, 0.048% hits. inhibition, % at 5.96 µM. P9WHR9; in the data active = inhibition above about 38%;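 also: extracellular domain of Rv3671c used as enzyme; 0% = enzyme with DMSO and 100% = no enzyme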
GDH-TPI counter = inhibits GDH-TPI coupling enzymes, artifact for Mtb FBA screen; 360,000 compounds, 1.2% hits; AID 588335; inhibition, % at 4.8 µM; GDH-TPI coupled enzyme counterscreen, NADH absorbance; in the data active = inhibition above about 30%;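 also: 0% = DMSO wells and 100% = wells lacking the enzyme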
Mtb betalactam = beta-lactam sensitization of Mtb H37Rv | inhibition, % at 25 µM | M. tuberculosis H37Rv growth with meropenem, percent inhibition | 330,000 compounds, 0.27% hits; call rule not given here;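 also: growth measured after seven days incubation then overnight dye step; 0% = bacteria only wells and 100% = bacteria with antibiotic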
* hit, by the source's call; ? = inconclusive; nt = no result given; + = active, no number.

SMILES | UGM FP inh | Mtb FBA inh | Rv3671c protease | GDH-TPI counter | Mtb betalactam
O=C(COC(=O)c1cccc(Br)c1)NCc1ccco1 | 0 | -5 | -2 | -3 | 6
CCOC(=O)c1ccc(Nc2nc(C)cc(C)n2)cc1 | 0 | 1 | nt | -8 | 2
CC1CC(C)CN(CCCNC(=O)c2cc3c(s2)-c2ccccc2OC3)C1 (stereo not drawn) | 2 | + | -4 | 15 | 36
Oc1ccc(-c2nc3ccccn3c2NCc2ccc3c(c2)OCO3)cc1 | 2 | 22 | 5 | 13 | 5
CN(Cc1ccccc1)C(=O)COC(=O)Cc1ccc(Cl)cc1 | -2 | -3 | -1 | 1 | 15
Cc1ccc(C(=O)Nc2nnc(NC(=S)Nc3ccccc3)s2)cc1 | 1 | -2 | -81 | 24 | 47
CCc1ccc(NC(=O)NNC(=O)c2cc3ccccc3cc2O)cc1 | 2 | 4 | 0 | 13 | -8
COc1cc(/C=N/NC(=O)c2sc(N)c(C#N)c2C)ccc1O | 0 | -4 | -15 | 61* | 7
CCN(CC)C(=O)CN1C(=O)C2(NC(=O)c3ccccc3N2)c2ccccc21 (stereo not drawn) | 1 | 13 | 10 | 7 | 3
O=[N+]([O-])c1ccc(NCCCO)c(S(=O)(=O)N2CCOCC2)c1 | 1 | -2 | 0 | 40* | 0
N#Cc1c(N)n(-c2cccc(C(=O)O)c2)c2nc3ccccc3nc12 | 2 | + | -14 | 43* | 2
CCn1c(C)nc2cc(C(=O)N/N=C/c3ccc(OC)c(O)c3)ccc21 | 1 | -1 | -5 | 39* | 1
CC1(C)Nc2ccccc2C(=O)N1NC(=O)c1ccccc1 | -3 | 11 | 0 | 8 | 3
C/C(=N\NC(=O)c1ccc(N/N=C(\C)c2ccc(O)cc2)cc1)c1ccc(O)cc1 | 1 | 2 | 5 | 46* | 13
C#CCSc1nc(C)cc(C(=O)OCC)c1C#N | -2 | 3 | 0 | 0 | 16
C/C(=N\NC(=O)c1ccc(N2CCCC2=O)cc1)c1ccccc1 | 2 | 0 | -3 | -6 | -5
COc1ccc(CCNC(=O)Nc2ccc3c(c2)c(=O)n(C)n3CC=C(C)C)cc1OC | nt | 148* | nt | 3 | nt
Cc1ccc(-n2c3nc(=O)[nH]c(=O)c-3cc3c(C)nn(-c4ccccc4)c32)c(C)c1 | 2 | + | -3 | 21 | 3
CN1C(=O)C(=Cc2ccc(N3CCCCCC3)cc2)C(=O)N(C)C1=O | -1 | 4 | -18 | 54* | 85
O=C(CSc1n[nH]c(=O)[nH]c1=O)N/N=C/C=C/c1ccccc1 | 0 | -1 | 1 | 43* | -3
Cc1cc(C)n(CCC(=O)N/N=C/c2ccc(O)cc2O)n1 | nt | 4 | 10 | 31* | 37
CCCC(=O)Nc1cc(-c2cn3cccnc3n2)ccc1OC | 1 | 19 | 4 | 17 | nt
COC1CCCN(Cc2c(C(=O)N3CCN(C4CCCCC4)CC3)nc3ccccn23)C1 (stereo not drawn) | 2 | 6 | -4 | 0 | ?
COc1ccc(-c2c(C)oc3c(CN4CCCCC4C)c(O)ccc3c2=O)cc1 (stereo not drawn) | 1 | 174* | -3 | 10 | -7
CCOc1ccc(CN2CCN(CC3CC3)CC2CCO)cc1 (stereo not drawn) | 1 | 0 | -2 | 6 | 2
SMILES | UGM FP inh | Mtb FBA inh | Rv3671c protease | GDH-TPI counter | Mtb betalactam
Cc1ccc(N/C=C2\C(=O)N(c3ccc(F)cc3F)C(c3cccnc3)S2(=O)=O)cc1 (stereo not drawn) | 3 | 3 | -8 | 66* | -6
O=C(N/N=C/c1c(O)n(Cc2ccccc2)c(=O)[nH]c1=O)c1ccccc1O | 1 | 9 | -30 | 35* | 3
O=Cc1c(N2CCC3(CC2)OCCO3)nc2ccccn2c1=O | -4 | -1 | 2 | 7 | -2
Cc1cc(OCc2cc(C(=O)NC3CCC3)no2)cc(C)c1Cl | -4 | 46* | 5 | 3 | 13
Cc1ccccc1-n1nc2c(c1NC(=O)/C=C\c1ccc3c(c1)OCO3)CSC2 | 1 | 2 | -24 | 32* | 0
Cn1c(=O)c(=O)n(C)c2cc(S(=O)(=O)CCC(=O)Nc3cccc(C(F)(F)F)c3)ccc21 | 2 | -1 | 2 | 7 | 0
Cc1c(C(=O)O)sc(S(=O)(=O)N2CCN(C(=O)CCc3ccccc3)CC2)c1C(=O)O | nt | 7 | nt | 7 | nt
CCCCn1nc(C(=O)Oc2ccc3c(C)cc(=O)oc3c2)c2ccccc2c1=O | nt | + | 3 | 4 | 84
CC(CO)NS(=O)(=O)c1cccc(Cl)c1F (stereo not drawn) | nt | 2 | nt | 0 | nt
Cc1nc2ccccc2c(=O)n1CCc1ccccc1 | -3 | 2 | -9 | -3 | 1
COc1ccc(/C=C/C(=O)NC(=S)Nc2ccc(S(=O)(=O)Nc3nccnc3OC)cc2)cc1 | nt | 0 | -30 | 49* | 3
CCN(Cc1ccccc1)C(=O)CSc1ncn[nH]1 | -1 | 1 | 3 | 1 | -2
Cc1cccc(N2C(=O)C3CCCN3C2=S)c1C (stereo not drawn) | -1 | -1 | -5 | 0 | 2
CCCc1cc(=O)oc2c3c(cc(OCC(=O)N[C@@H](CSC)C(=O)O)c12)OC(C)(C)CC3 | 9 | + | nt | 20 | -4
CN1c2ccccc2-c2nc3ccccc3n2C1c1cccs1 (stereo not drawn) | -1 | + | -3 | 4 | 4
COCCN(CCOC)S(=O)(=O)c1ccc(Cl)nc1 | 1 | -1 | 4 | 2 | -2
Cc1ccc(-c2noc(C3CCCN(C(=O)c4cccc(F)c4)C3)n2)cc1 (stereo not drawn) | 1 | 1 | -2 | -10 | 7
COCCNC(=O)C1(C)CCN(C(=O)c2ccc(F)c(C)c2)C1 (stereo not drawn) | nt | 2 | nt | 6 | nt
COC(=O)c1cc(Cl)ccc1NCC(N)c1ccccc1 (stereo not drawn) | nt | 115* | nt | nt | nt
CCCCn1nc2cc(C(=O)NCCCCc3ccccc3)ccc2c1OCC | 4 | 24 | 4 | -2 | 63
C[N+](C)(C)c1ccc(/C=N/Nc2nc(Cl)c(C#N)c(Cl)c2Cl)cc1 | 2 | -5 | 17 | 38* | 63
COc1ccc(Oc2ccc(N/C=C3/CCCC3=O)cc2)cc1 | nt | -2 | 1 | 25 | 1
Oc1ccc(/C=N/Nc2ccc(Cl)nn2)cc1O | 2 | 1 | 4 | 32* | 6
Cc1ccc(C(=O)Nc2cccc3cccnc23)cc1C | -1 | 1 | -11 | 9 | 72
Cc1ccc(S(=O)(=O)N2CCCC(C(=O)NCCC(C)C)C2)cc1 (stereo not drawn) | 3 | -4 | 4 | 5 | 4
COc1ccc(C2C3=C(CC(c4ccco4)CC3=O)Nc3ccccc3N2C(C)=O)cc1 (stereo not drawn) | 1 | 1 | -4 | 34* | 4
OC(CSc1ccc(F)cc1)CN1CCN(c2ccccc2)CC1 (stereo not drawn) | 3 | 0 | -9 | 0 | -6
CCOc1ccc(/C=C2\SC(N3CCCCC3)=NC2=O)cc1 | 0 | 2 | 5 | 48* | 5
O=C(Cc1cc(=O)oc2cc(O)ccc12)NCC1CCC(C(=O)O)CC1 (stereo not drawn) | 0 | + | -9 | 10 | 1
N#Cc1ccccc1NC(=O)Nc1ccccc1 | -2 | 50* | 5 | -3 | -4
